Records with an inconclusive call do not appear. The source made the active and inactive calls. Calls come from the whole dose curve; as a rule, active = well fitted activation curve with a large enough effect; inconclusive = small, poorly fitted or top-dose-only effect; inactive = no such curve, though single readings can be large or run the other way.
Potency is the fitted concentration of half-maximal effect.

Cellular tumor antigen p53 (Homo sapiens), sequence (P04637 whole entry, looked up): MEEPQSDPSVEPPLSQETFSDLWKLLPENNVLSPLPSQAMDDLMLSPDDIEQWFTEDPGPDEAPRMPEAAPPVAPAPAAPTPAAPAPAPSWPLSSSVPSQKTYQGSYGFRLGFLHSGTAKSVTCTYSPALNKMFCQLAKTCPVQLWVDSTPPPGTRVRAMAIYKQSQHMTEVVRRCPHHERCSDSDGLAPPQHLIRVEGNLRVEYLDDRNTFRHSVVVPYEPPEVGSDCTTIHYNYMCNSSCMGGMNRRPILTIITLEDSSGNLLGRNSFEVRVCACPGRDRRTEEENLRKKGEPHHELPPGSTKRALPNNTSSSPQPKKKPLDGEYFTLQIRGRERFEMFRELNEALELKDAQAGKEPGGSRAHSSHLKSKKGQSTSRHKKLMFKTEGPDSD

This experiment deals with Cellular tumor antigen p53 (Homo sapiens) (UniProt P04637). The experiment is described as follows: Primary qHTS for small molecule compounds that upregulate eGFP-tagged delta133p53alpha (in N-terminal) cells. (AID 2060322).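 For activation: cells pre-induced with doxycycline then dosed without doxycycline; series mostly up to about 56 µM; 0% = DMSO vehicle and 100% = reference activator.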 Note: nearly all actives have a fitted effect of over 75% in size. Conditions: NCI-H358 eGFP-delta133p53alpha fluorescence, 24 h; activation: stronger effect = higher value. A digest of the protocol:
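NCI-H358 cells pre-induced 24 h with 10 ng/ml doxycycline for eGFP-delta133p53alpha, plated dox-free and exposed 24 h at 37C to titrated compounds. Fixed, Hoechst-stained; gated GFP peak intensity by laser scanning cytometry, normalized to DMSO (0%) and 57.5 uM 5-azacytidine (100%).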
A general note: In qHTS, concentration-response curves come from the screen itself.
Turning to `CC(=O)Nc1ccc(S(=O)(=O)Nc2ccc([N+](=O)[O-])cc2)cc1`, the activation was -10.7% (inactive). Still for that read-out and setting: under `COc1cc(CNC(=O)CCCCC=CC(C)C)ccc1O` stands -14.9% (inactive). `CN(C)C(=S)SC(=S)N(C)C`: the Potency is 21.9 µM (active). As for `CC(C)=CCC1C(=O)N(c2ccccc2)N(c2ccccc2)C1=O`, the activation is -15.3% (inactive). Still for that read-out and setting: under `CN1CCC[C@H]1CCO[C@](C)(c1ccccc1)c1ccc(Cl)cc1` stands 16.8% (inactive); under `CC(=O)N1CCN(c2ccc(O)cc2)CC1`, -15.3% (inactive). As for `Cc1cc(O)c2ccccc2c1O`, the Potency is 34.7 µM (active). `COc1ccc(/C(C)=C/C(=O)O)c(OC)c1`: the activation is -10.7% (inactive). The same measure, in the same setting: as for `COc1c(C)c2c(c(O)c1CC=C(C)CCC(=O)OCCN1CCOCC1)C(=O)OC2`, the figure is 13.4% (inactive). With `Cc1ccc(CCn2c3c(c4cc(Cl)ccc42)CN(C)CC3)cn1`, the activation is -20.9% (inactive). The same measure, in the same setting: as for `CC1(C)O[C@H]2C[C@@H]3[C@H]4CCC5=CC(=O)C=C[C@]5(C)[C@@]4(F)[C@@H](O)C[C@]3(C)[C@]2(C(=O)CO)O1`, the figure is 8.11% (inactive); as for `C[C@@H]1[C@H](O)[C@@H](C)C=CC=CC=CC=CC=CC=CC=C[C@H](O[C@@H]2O[C@H](C)[C@H](O)[C@H](N)[C@@H]2O)C[C@@H]2O[C@](O)(C[C@@H](O)C[C@@H](O)[C@H](O)CC[C@@H](O)C[C@@H](O)CC(=O)O[C@H]1C)C[C@H](O)[C@@H]2C(=O)O`, -1.15% (inactive). The same measure, in the same setting: under `C=C1C(=CC=C2CCCC3(C)[C@@H]([C@H](C)C=CC=CC(O)(CC)CC)CC[C@@H]23)C[C@@H](O)C[C@@H]1O` (stereo not given in full) stands -6.37% (inactive); under `O=c1[nH]cnc2nc[nH]c12`, -9.6% (inactive); under `COCC(=O)Nc1c(I)c(C(=O)NCC(O)CO)c(I)c(C(=O)N(C)CC(O)CO)c1I` (stereo not given), -4.18% (inactive).

Turning to `NCC(=O)CCC(=O)O`, the activation is -14.1% (inactive).

For `COC(=O)CCCCC(CCSS/C(CCO)=C(\C)N(C=O)Cc1cnc(C)nc1N)SC(C)=O` (stereo not given), the activation is 10% (inactive).

Regarding `CCc1c(C)nc2c(-c3cnn(-c4cc(CO)ccn4)c3)c[nH]n2c1=O`, the activation is 5.67% (inactive).

Turning to `COc1ccc(CCC(=O)c2c(O)cc(O[C@@H]3O[C@H](CO)[C@@H](O)[C@H](O)[C@@H]3O[C@@H]3O[C@@H](C)[C@H](O)[C@@H](O)[C@@H]3O)cc2O)cc1O`, the activation is 22.6% (inactive). The same measure, in the same setting: under `CCNC(=O)Nc1ccc(Oc2ncnc(N)c2C=NOC)cc1Cl` stands -10.2% (inactive); under `NS(=O)(=O)c1cc(C2(O)NC(=O)c3ccccc32)ccc1Cl` (stereo not given), -33.3% (inactive). For the compound `NC(=Nc1ccccc1)Nc1ccccc1`, the activation is 7.53% (inactive).

For the compound `CCOC(=O)c1cc(=O)c2c(OCC(COc3cccc4oc(C(=O)OCC)cc(=O)c34)OC(=O)[C@@H](N)CCCCN)cccc2o1`, the Potency is 27.6 µM (active). Consider `Cc1cc(-n2nc3ccc(Cl)cc3n2)c(O)c(C(C)(C)C)c1`, for which the activation was 19.8% (inactive). On the same count and under the same terms, as for `COc1cc2c(cc1OC)CN(C(=O)[C@H](C)N[C@@H](CCc1ccccc1)C(=O)O)[C@H](C(=O)O)C2`, the figure is -10.7% (inactive). The same measure, in the same setting: under `CCC(CN)=C(c1ccccc1)c1ccccc1` stands -4.18% (inactive); under `NS(=O)(=O)c1ccc(N2CCCCS2(=O)=O)cc1`, 7.34% (inactive). Consider `N#CC(=C(N)Sc1ccccc1N)C(C#N)=C(N)Sc1ccccc1N`, for which the Potency is 17.2 µM (active). Turning to `CCN(CC)CCNc1ccc(CO)c2sc3ccccc3c(=O)c12`, the activation was 28.5% (inactive). Still for that read-out and setting: under `N[C@@H](Cc1cc(I)c(Oc2ccc(O)c(I)c2)c(I)c1)C(=O)O` stands -7.64% (inactive); under `Cc1ccsc1/C=C/C1=NCCCN1C`, -2.51% (inactive). On the same count and under the same terms, under `CC1(C)S[C@@H]2[C@H](N=CN3CCCCCC3)C(=O)N2[C@H]1C(=O)O` stands -11.9% (inactive). Turning to `Nc1ccccc1N`, the Potency is 17.8 µM (active).

`CNC(=O)c1c(I)c(NC(C)=O)c(I)c(C(=O)O)c1I`: the activation is -8.47% (inactive). For `C[C@H](NCc1ccc(OCc2cccc(F)c2)cc1)C(N)=O`, the Potency is 24.3 µM (active).

On to `CC(=O)N(CC(O)CO)c1c(I)c(C(=O)NCC(O)CO)c(I)c(C(=O)NCC(O)CO)c1I` (stereo not given), for which the activation was -16.7% (inactive).

Regarding `CCCCOCCOC(=O)c1cccnc1`, the activation is -10.7% (inactive). Still for that read-out and setting: under `O=C(Nc1ncc([N+](=O)[O-])s1)c1cccs1` stands 10% (inactive). Same read-out and setting: under `Cc1ccc(C(C)C)c(O)c1` stands -8.47% (inactive). Consider `O=C(O)c1ccccc1OP(=O)(O)O`, for which the activation was -6.21% (inactive).
